# Inconclusive results are not listed. Unmarked numbers belong to inactive results. Calls of active or inactive are those of the source. The call rests on the fitted dose curve; in most records, active means well fitted inhibition curve with a large enough effect; inconclusive means small, poorly fitted or top-dose-only effect; inactive means no such curve, though single readings can be large or run the other way.
# Test: Counterscreen qHTS for Identification of Calcium Integrin Binding Protein 1 (CIB1) Competitor
# Conditions: series mostly up to 114 µM; activity, negative = inhibition: at the top concentration
# Outline: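 Compounds (final up to 114 uM) preincubated 15 min at room temperature with 1 uM CIB1-GST in calcium-containing HEPES pH 7.4 buffer; 100 nM scrambled FITC peptide added, and fluorescence polarization (480/540) measured after another 15 min.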
# On the % scale 0 is the no-effect control and ±100 the full control effect; potency means the concentration at half of the fitted maximal effect.
SMILES,"activity, negative = inhibition",Potency
Cc1cc2c(C(C)C)c(O)c(O)c(C=O)c2c(O)c1-c1c(C)cc2c(C(C)C)c(O)c(O)c(C=O)c2c1O,-9.79%,
Cn1c(NC2=NC3(CCCC3)C3=C(CCCC3=O)N2)nc2ccccc21,-10.7%,
COC(=O)c1ccc(O)c2ncc(-c3ccc(C(=O)NCCCN(C)C)cc3)cc12,174%,
N#Cc1ccc(NS(=O)(=O)c2ccc(NC(=O)Cc3ccc(F)c(Cl)c3)cc2)cc1,119%,
CCC(=O)NC(c1cccs1)c1cc(Br)c2cccnc2c1O (stereo not drawn),-17.2%,
Cc1ccc(S(=O)(=O)Nc2cc3c(cc2C(=O)Nc2nc(-c4ccccc4)cs2)OCO3)cc1,106%,
C[C@H](Cc1ccc(O)c(O)c1)[C@@H](C)Cc1ccc(O)c(O)c1,,12.6 µM (active)
O=C1CCCC2=C1C(c1cccnc1Br)N=C(Nc1nc3ccccc3o1)N2 (stereo not drawn),17.1%,
CCc1oc2ccccc2c1C(=O)c1cc(Br)c(O)c(Br)c1,49.1%,
O=C1CCCC2=C1C(c1[nH]ncc1Cl)N=C(Nc1nc3ccccc3o1)N2 (stereo not drawn),-16.6%,
COc1ccc2nc(S(=O)Cc3ncc(C)c(OC)c3C)[nH]c2c1 (stereo not drawn),-29%,
CCOc1ccc(CCNC(C)=O)cc1OCC,9.35%,
O=S(=O)(Nc1nc2ccccc2s1)c1ccc(NCc2ccc(Br)cc2O)cc1,-7.61%,
COc1ccc(CC(=O)Nc2ccc(S(=O)(=O)Nc3cc(C)on3)cc2)cc1C,-11.6%,
O=C1CCCC2=C1C1(CCCOC1)N=C(Nc1nc3ccccc3o1)N2 (stereo not drawn),-6.27%,
C[C@@H](NCc1cc2ccccc2[nH]1)c1cccc2ccccc12,-14.1%,
O=C(O)C1=NC(C(=O)O)CC(C=CN2c3cc(O)c(OC4OC(CO)C(O)C(O)C4O)cc3CC2C(=O)O)=C1 (stereo not drawn),-7.75%,

SMILES,"activity, negative = inhibition",Potency
CC(OC(=O)c1ccc(S(C)(=O)=O)c([N+](=O)[O-])c1)C(=O)NC1C2CC3CC(C2)CC1C3 (stereo not drawn),-10.4%,
CCc1ccc(NC(=O)C(=O)NNC(=O)c2cccs2)cc1,56.2%,
Cc1ccc(S(=O)(=O)Nc2cnccc2C(=O)Nc2nc3ccccc3s2)cc1,11.3%,
CSC(Cc1ccc(Cl)cc1)C(=O)Nc1ccc(Cl)cc1C(=O)O (stereo not drawn),3.41%,
O=c1[nH]nc(Sc2ncc([N+](=O)[O-])s2)n1-c1ccc2c(c1)OCCO2,11.8% [at 229 µM],
N#Cc1ccc(NS(=O)(=O)c2ccc(NC(=O)Cc3ccc(Cl)c(Cl)c3)cc2)cc1,82.7%,
CCCC1CCN(C(=O)COC(=O)c2ccc(S(C)(=O)=O)c([N+](=O)[O-])c2)CC1,-26.4%,
CO[C@@H]1C(N(C)C(=O)c2ccccc2)C[C@H]2O[C@]1(C)n1c3ccccc3c3c4c(c5c6ccccc6n2c5c31)C(=O)NC4=O (stereo partly drawn),,22.4 µM (active)
Cn1cnc(-c2nccc3c(=O)[nH]c(OCCCC(F)(F)F)nc23)c1,-20.2%,
Cc1ccc([S+](=O)([O-])Nc2nn3c(=O)c4ccccc4nc3s2)cc1C,28.9%,
Cc1ccc(OCCn2c(CCNC(=O)c3ccsc3)nc3ccccc32)cc1,125%,
O=[S+]([O-])(Nc1nccs1)c1ccc(NCc2cc(Cl)cc(Br)c2O)cc1,2.31%,
COc1ccc(NC(=O)c2[nH]c(C)c(C(C)=O)c2C)cc1[S+](=O)([O-])Nc1ccccc1C#N,-11%,
Cc1ccc(C(=O)NC(c2ccco2)c2cc(Cl)c3cccnc3c2O)cc1 (stereo not drawn),37.6%,
C=C(CC)C(=O)c1ccc(OCC(=O)O)c(Cl)c1Cl,-29.6%,
NC(=O)c1ncn([C@@H]2O[C@H](CO)[C@@H](O)[C@H]2O)c1O,-4.81%,

# From PubChem BioAssay AID1508619 (National Center for Advancing Translational Sciences (NCATS), 2020)
